NOMO-1 viab = STK33 inhibitor candidate reducing NOMO-1 cell viability. NOMO-1 AML viability, CellTiter-Glo luminescence, 72 h. inhibition, % (concentration not given with the values). 7.5% of 37,000 active. AID 2330; in the data active means inhibition above about 80%; inconclusive means no clear call, values can overlap the other calls
Hedgehog inh = Sonic Hedgehog pathway inhibition | inhibition, % (no concentration beside the values) | 2.1% of 22,000 active | AID 2313 | Shh-LIGHT2 Gli-luciferase reporter, 30 h;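 active means mean inhibition across valid replicates above about 65%, limit read from the data; inconclusive means mean under the limit, yet half or more replicates past it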;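 further: pathway switched on by Shh-conditioned medium diluted 1 in 25 in low serum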
MITF inhib = MITF inhibition; inhibition, % (no concentration beside the values); TRPM1 promoter luciferase, luminescence, 24 h; 0.28% of 37,000 active; in the data active means inhibition above about 85%; inconclusive means no clear call, values can overlap the other calls; inactive means below about 68%;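 further: human melanocyte line stably carrying TRPM1 promoter luciferase reporter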
The depositor's hits bear a star; ? = inconclusive; . = no result given. Only some compounds are listed: those with a hit (about 7.8% of all), similar ones and a draw of the others.

SMILES	NOMO-1 viab	Hedgehog inh	MITF inhib
CCN(CC)C(=S)Sc1ncnc2sc3c(c12)CCCC3	125*	90*	15
Cc1cc(Cl)ccc1NC(=O)CN(c1cccc(Cl)c1)S(C)(=O)=O	9	.	4
C=C(COC(=O)C(C)C)C1Oc2cc(C(C)=O)ccc2C1OC(=O)C(C)C (configuration not stated)	17	-11	3
C[C@@H]1CN([C@H](C)CO)C(=O)c2cccc(NC(=O)c3cnccn3)c2O[C@H]1CN(C)Cc1ccc(C(=O)Nc2ccccc2N)cc1	?	.	11
C[C@@H]1CCCCO[C@H](CN(C)Cc2ccc(C(F)(F)F)cc2)[C@@H](C)CN([C@H](C)CO)C(=O)c2cc(NC(=O)Nc3ccccc3)ccc2O1	74	1	19
C[C@@H]1CN([C@H](C)CO)C(=O)c2cccc(NC(=O)Nc3ccc(F)cc3)c2O[C@@H]1CN(C)Cc1ccc(-c2ccccc2)cc1	82*	10	-16
C[C@H](CO)N1C[C@H](C)[C@@H](CN(C)S(=O)(=O)c2cn(C)cn2)Oc2ccc(NC(=O)NC3CCCCC3)cc2C1=O	23	6	9
Cn1c(SCC(=O)Nc2ccc(Cl)c(Cl)c2)nnc1-c1ccc(Cl)c(Cl)c1	106*	.	32
C[C@@H]1CN([C@H](C)CO)C(=O)Cc2cc(NC(=O)C3CCCCC3)ccc2O[C@H]1CN(C)Cc1ccc(Oc2ccccc2)cc1	81*	35	53
C[C@@H]1CN([C@@H](C)CO)C(=O)c2cccc(NC(=O)NC3CCCCC3)c2O[C@@H]1CN(C)Cc1ccc(C(=O)Nc2ccccc2N)cc1	129*	.	44
O=C(Nc1ccc(-c2nc3cc(NC(=O)C4CCCCC4)ccc3o2)cc1)C1CCCCC1	99*	33	5
C[C@H](CO)N1C[C@H](C)[C@H](CN(C)CC2CCCCC2)Oc2c(NC(=O)c3ccc(-c4nccs4)cc3)cccc2C1=O	26	7	-10
Cc1noc(C)c1S(=O)(=O)Nc1ccc2c(c1)C(=O)N([C@H](C)CO)C[C@H](C)[C@@H](CN(C)S(=O)(=O)c1ccc(Cl)cc1)OCCCC[C@@H](C)O2	44	29	38
C[C@H](CO)N1C[C@H](C)[C@@H](CN(C)C(=O)Nc2ccc(C(F)(F)F)cc2)Oc2c(NC(=O)Nc3ccccc3)cccc2C1=O	13	-36	-6
Cc1cccc(-n2c(SCC(=O)N3CCOCC3)nnc2-c2ccccc2)c1	8	.	-9
COc1ccc(S(=O)(=O)Nc2ccc3c(c2)CC(=O)N([C@@H](C)CO)C[C@H](C)[C@@H](CN(C)Cc2ccc(C(=O)Nc4ccccc4N)cc2)O3)cc1	45	.	6
C[C@@H]1CCCCO[C@H](CN(C)Cc2ccccc2)[C@@H](C)CN([C@H](C)CO)C(=O)c2cc(NC(=O)Nc3ccc(F)cc3)ccc2O1	35	67*	3
C[C@@H]1CN([C@H](C)CO)C(=O)Cc2cc(NC(=O)c3ccncc3)ccc2O[C@H]1CN(C)C(=O)Nc1ccc2c(c1)OCO2	3	-25	-9
O=C1/C(=C/c2ccccn2)CC/C1=C\c1ccccn1	135*	.	-3
C[C@@H]1CN([C@H](C)CO)C(=O)Cc2cc(NC(=O)Nc3cccc4ccccc34)ccc2O[C@H]1CN(C)Cc1ccc(Oc2ccccc2)cc1	49	-59	6
O=C(C1CCCO1)N1N=C(c2c(-c3ccccc3)c3cc(Cl)ccc3[nH]c2=O)CC1c1ccco1 (configuration not stated)	93*	.	8
C[C@@H]1CCCCO[C@H](CN(C)Cc2ccc(C(F)(F)F)cc2)[C@@H](C)CN([C@H](C)CO)C(=O)c2cc(NS(=O)(=O)c3ccccc3)ccc2O1	95*	-2	44
C[C@H](CO)N1C[C@H](C)[C@H](CN(C)S(=O)(=O)c2ccc(Cl)cc2)Oc2ccc(NC(=O)Cn3cnnn3)cc2C1=O	25	-44	4
C[C@@H]1CN([C@H](C)CO)C(=O)c2cc(NS(=O)(=O)c3ccc(F)cc3)ccc2O[C@H]1CN(C)Cc1ccc(Oc2ccccc2)cc1	114*	.	17
Cc1ccc(S(=O)(=O)NCC(=O)O)c(C)c1	17	.	-1
SMILES	NOMO-1 viab	Hedgehog inh	MITF inhib
C[C@@H]1CN([C@H](C)CO)C(=O)c2cc(NC(=O)c3ccncc3)ccc2O[C@H]1CN(C)C(=O)Nc1cccc2ccccc12	23	.	2
CCCCc1c(-c2ccc(OC)cc2)[nH]c2nccnc12	15	-26	-3
CCOC(=O)N1CCN(C(=O)c2ccc3c(=O)n(CC4CCCO4)c(=S)[nH]c3c2)CC1 (configuration not stated)	9	1	-5
C[C@@H]1CN([C@H](C)CO)C(=O)Cc2cc(NC(=O)Nc3ccc(C(F)(F)F)cc3)ccc2O[C@H]1CN(C)Cc1ccc(C(=O)O)cc1	13	-14	-1
COc1ccc(CN(C)C[C@H]2Oc3c(NC(=O)Nc4ccc5c(c4)OCO5)cccc3C(=O)N([C@H](C)CO)C[C@H]2C)cc1	-9	-42	-30
C[C@@H]1CN([C@H](C)CO)C(=O)Cc2cc(NS(=O)(=O)c3ccc(F)cc3)ccc2O[C@H]1CN(C)Cc1ccc(C(=O)Nc2ccccc2N)cc1	?	.	-14
C[C@H](CO)N1C[C@H](C)[C@H](CN(C)C(=O)Nc2ccc(F)cc2)Oc2ccc(NC(=O)NC3CCCCC3)cc2C1=O	15	5	-2
COc1ccc2c(c1)OCC(Cc1ccc(OC)c(OC)c1)C2=O (configuration not stated)	-3	3	1
C[C@@H]1CN([C@H](C)CO)C(=O)Cc2cc(NC(=O)Nc3ccc4c(c3)OCO4)ccc2O[C@@H]1CN(C)Cc1ccc(Cl)c(Cl)c1	108*	-70	33
C[C@H]1CN([C@@H](C)CO)C(=O)c2cccc(NC(=O)Nc3ccc(C(F)(F)F)cc3)c2O[C@@H]1CN(C)Cc1ccc2c(c1)OCO2	109*	-9	19
Cc1noc(C)c1NC(=O)Nc1ccc2c(c1)CC(=O)N([C@@H](C)CO)C[C@H](C)[C@@H](CN(C)C(=O)Nc1ccc(F)cc1)O2	9	-6	-5
CC1(C)CC[C@]2(C(=O)O)CC[C@]3(C)C(=CCC4[C@@]5(C)CC[C@H](O[C@@H]6O[C@H](C(=O)O)[C@@H](O[C@@H]7OC[C@@H](O)[C@H](O)[C@H]7O)[C@H](O)[C@H]6O)C(C)(C)C5CC[C@]43C)C2C1 (some centres not stated)	116*	105*	13
CCc1c(C)sc(NC(=O)/C=C/c2ccc(F)cc2)c1C(=O)OC	52	-15	6
C=CCn1c(SCC(=O)c2c(C)[nH]c3ccccc23)nc2sc3c(c2c1=O)CCC3	7	.	0
N#CC(C(=O)c1ccccc1Cl)=C1SCCCS1	114*	23	-1
CCOC(=O)c1c(-c2ccc(C)o2)csc1NC(=O)CN1C(=O)c2ccccc2C1=O	22	.	-4
COc1ccc(NC(=O)Nc2ccc3c(c2)CC(=O)N([C@H](C)CO)C[C@H](C)[C@H](CN(C)CC2CCCCC2)O3)cc1	61	.	0
CC1(C)CC[C@]2(C(=O)O[C@@H]3O[C@H](CO)[C@@H](O)[C@H](O)[C@H]3O)CC[C@]3(C)C(=CCC4[C@@]5(C)CC[C@H](OC6O[C@H](CO)[C@@H](O)[C@H](O[C@@H]7O[C@H](CO)[C@@H](O)[C@H](O)[C@H]7O)[C@H]6O)C(C)(C)C5CC[C@]43C)[C@@H]2C1 (some centres not stated)	.	26	.

Assay outcomes: PubChem, Broad Institute
